Target: AGT mutant of Example 4 (GST fusion) (Homo sapiens, UniProt P16455 SEQ:1-207, Gly131Lys, Gly132Thr, Met134Leu, Arg135Ser, Asn157Gly, Ser159Glu)
Experiment: competition; reactivity with BG-modified oligonucleotide
Details: tags: N-terminal GST (pGEX-2T); ssDNA; O6-benzylguanine at position 14
Protocol: Reactivity against DNA-based substrates measured with a BG-Cy3 assay: BG-Cy3 is prepared by reacting the previously described O⁶-(4-aminomethyl-benzyl)guanine (Keppler et al., NatureBiotechnol. 21:86-89, 2003) with the commercially available N-hydroxysuccinimide ester of Cy3, (Cy3-NHS, Amersham). The coupling reaction is performed at ambient temperature in N,N-dimethylformamide in the presence of 1 eq. of triethylamine. The BG-Cy3 conjugate is purified by reversed-phase HPLC on a C18-column by using linear gradients from 0.1% trifluoroacetic acid to acetonitrile. After solvent evaporation BG-Cy3 is dissolved in dimethyl sulfoxide and stored at −20° C. For measuring the reactivity with DNA-based substrates, a reaction mixture containing different concentrations (0 to 5 µM) of oligonucleotide SEQ ID NO:2 (modified in position 14), GST-AGT fusion protein at 0.2 µM and BG-Cy3 at […] in reaction buffer (50 mM HEPES, pH 7.2, 1 mM DTT, […] BSA) is incubated in microtiterplates. Fluorescence of the Cy3 derivative (excitation 519 nm, emission at 572 nm) is measured on a Spectramax Gemini plate reader (Molecular Devices).

Sequence of AGT mutant of Example 4 (GST fusion) (P16455 whole entry G131K/G132T/M134L/R135S/N157G/S159E, the tested form may be a part): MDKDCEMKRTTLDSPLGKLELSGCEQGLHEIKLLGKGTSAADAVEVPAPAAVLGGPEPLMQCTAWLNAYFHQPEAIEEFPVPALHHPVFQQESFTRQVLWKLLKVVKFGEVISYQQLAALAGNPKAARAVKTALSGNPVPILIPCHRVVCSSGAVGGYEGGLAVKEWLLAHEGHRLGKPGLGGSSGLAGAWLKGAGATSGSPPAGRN

Row | Sequence | binding signal
1 | GTGGTGGGCAGCTGAGGCGTGG | ≥ 1000 fold reduced vs PGEG-hAGT

Source: patent US20070207532, “Mutants Of O6-Alkylguanine-Dna Alkyltransferase” (published 2007)
